# ChEMBL document CHEMBL3988442, “University of Dundee, Small-Polar-MMV Screening Library” (2021)
# About 13,000 (27%) of roughly 48,000 compounds showed an effect of 50% or more. Some of the results follow.
# System: Wolbachia pipientis
# Assay: Anti-Wolbachia Cell-Based Screen
# Type: functional
# Design: scale not given: in the data most compounds retested in dose-response had high values
# Conditions: 5 µM
row,SMILES,Percent Effect [%]
1,Cc1nc(S(=O)(=O)NCCC(=O)NCc2ccc(C#N)cc2)cn1C,-22.12
2,CC1CCN(CC(O)CN2CCn3c(nnc3C3CC3)C2)CC1 (stereo not drawn),-2.379
3,CCOCc1ncn2c1CN(S(=O)(=O)c1ccc(F)cc1)CC2,3.769
4,CN(Cc1nc(-c2ccccc2)no1)C(=O)CNS(C)(=O)=O,-1.951
5,CC1(C)CN(C(=O)c2ccc3nncn3c2)CCS1,-32.23
6,COCCN1CCc2ccccc2NCCC1=O,80.29
7,CCc1ccccc1OC1CN(C(=O)CN(C)Cc2ccncc2)C1,0.8406
8,CCN(CC)C(=O)N1CCOCC1c1c(C)nn(C)c1C (stereo not drawn),7.192
9,CCc1nsc(N2CCC3(CC2)OCCO3)n1,-6.104
10,O=C(NCc1csc2ccc(Cl)cc12)c1cc2n(n1)CCNC2,87.95
11,OC(CNCCn1cccn1)COc1ccc(F)cc1 (stereo not drawn),3.915
12,CC1CCN(Cc2ccc(CNC(=O)c3ccn(C)c(=O)c3)cc2)CC1,110.1
13,CCc1nc(C2CCCN2C(=O)CCc2cscn2)no1 (stereo not drawn),107.6
14,CCC(CC)CN1CCC(n2cc(C3CCCC3)nn2)CC1,4.235
15,Nc1cccc(-c2cccc3ccnn23)n1,9.414
16,CN(CC(=O)NCc1cc2ccccc2o1)S(C)(=O)=O,6.61
17,CC1=N[C@@]2(CC[C@@H]3CN(Cc4ccccc4F)C[C@@H]32)C(=O)N1CC1CC1.O=C(O)C(F)(F)F,-0.009519
18,CC(C)[C@H](NC(=O)NC1CCS(=O)(=O)C1)C(=O)Nc1cccnc1 (stereo partly drawn),9.774
19,CN(Cc1nc(-c2cccs2)no1)Cc1nc2c(s1)CCCC2,-10.58
20,CNC(=O)[C@@H]1C[C@@H](NC(=O)Cc2cccs2)CN1C1CCOCC1,0.5082
21,CC(C)c1ccc(C(O)CN2CCN(Cc3nccn3C)CC2)cc1 (stereo not drawn),94.53

row,SMILES,Percent Effect [%]
1,N#CCCN(CCC#N)C(=O)c1ccc(OCC2CC2)cc1,8.167
2,Cn1cc(C[C@H]2[C@@H](O)CCN2C(=O)C2CC=CC2)cn1,-1.047
3,CC(=O)Nc1nc2c(s1)C1(CCN(C)CC1)Nc1ccccc1S2,104.1
4,Cc1oc(CNC(=O)Cc2ccc3ccccc3c2)cc1C(=O)O,-0.3002
5,CCN(C)C(=O)c1ccc(N(C)Cc2cc(-c3ccncc3)no2)nc1,-25.61
6,Cc1cc2n(n1)CC(CNCc1ccc(OCC3CC3)nc1)CN2 (stereo not drawn),93.19
7,COc1c(C2CCCN2C(=O)c2cnccn2)c(C)nn1C (stereo not drawn),114.6
8,O=C(O)C(F)(F)F.O=C([C@@H]1COC[C@H]2CN(C3CCCC3)C[C@H]21)N1CCC(F)CC1,-0.4691
9,OC1(c2cn(C3CCN(C4CCSC4)CC3)nn2)CCCC1 (stereo not drawn),-22.68
10,CS(=O)(=O)c1ccc(OCCNCc2cccc(O)c2)cc1,-6.003
11,CN1CCCN(c2ncnc(N3CCOCC3)c2N)CC1,103.9
12,CC(=O)N1CCC2(CC1)CN(C(=O)c1cccnc1)c1ccc(F)cc12.O=C(O)C(F)(F)F,91.49
13,CC(C)CCNC(=O)c1cccnc1Oc1cccnc1,3.255
14,O=C(NCCN1CCCCC1)c1ccn(-c2ccccc2)n1,106.8
15,Cc1cccc(CNC(CN2CCN(C)CC2)c2ccccc2)c1 (stereo not drawn),16.68
16,Cc1occc1CNC(=O)Nc1ccc2nc(N3CCOCC3)oc2c1,-9.739
17,N[C@H]1CN(S(=O)(=O)c2ccccc2)C[C@@H]1C1CC1,-7.486
18,CC(C)C(=O)N1CCN(CC(O)c2cc(Cl)ccc2Cl)CC1 (stereo not drawn),10.47
19,CC(C)(C)c1cnc(CN2CCN(c3ncccn3)CC2)o1,-4.757
20,CCCNC(=O)c1cc2c([nH]c1=O)CC(c1cccs1)CC2=O (stereo not drawn),1.208
21,Cc1ccccc1-c1cncc(C2CCN(C(C)C)CC2)n1,-0.08562

row,SMILES,Percent Effect [%]
1,O=C1C[C@@H]2CCN(Cc3ccccc3)C[C@@H]2CCN1c1ccccc1,1.893
2,COc1ccc(Cl)cc1NCC(=O)N(Cc1ccncc1)C1CC1,10.17
3,COc1ccc(CN(C(=O)C(C)C)c2cnn(C)c2)c(OC)c1,-18.73
4,CN(C)C(=O)[C@H]1CCS(=O)(=O)[C@@H]2CN(c3ncc(F)cn3)C[C@H]12,102
5,COCC(=O)N1CCc2ccc(=O)n(CC3CC3)c2CC1,104.1
6,COc1ccc(C2CCCCCN2S(=O)(=O)N(C)C)cc1 (stereo not drawn),-32.58
7,CCn1c(CN(C)C)nnc1C1CCN(Cc2ccc(Cl)cc2F)CC1,-5.252
8,Cc1cnc(N2CC(C(=O)N3CCOCC3)C3(CCOCC3)C2)nc1 (stereo not drawn),-3.796
9,Cc1ccc(C(O)CN2CCN(Cc3nccn3C)CC2)cc1C (stereo not drawn),121.6
10,Cc1ccc(CN2CCOC3(COCCN(S(C)(=O)=O)C3)C2)s1.O=C(O)C(F)(F)F (stereo not drawn),-6.803
11,CC(C)CNC(=O)[C@H]1CCS(=O)(=O)[C@@H]2CN(Cc3ccc(F)cc3)C[C@H]12.O=C(O)C(F)(F)F,118.4
12,NC(=O)C(NCc1cccs1)c1ccccc1 (stereo not drawn),8.593
13,CN(C)C(=O)NC1COC2(CCN(C(=O)c3ccc(Cl)cc3)CC2)C1 (stereo not drawn),-7.709
14,CS(=O)(=O)N1CC2(CCCN(C3COC3)C2)Cc2ccccc21 (stereo not drawn),116.4
15,CCc1ccc(C(=O)N2CCCC(n3cncn3)C2)o1 (stereo not drawn),-14.61
16,COc1cc2c(cc1OC)C(=O)C(Sc1nncn1C)C2 (stereo not drawn),119.4
17,CCOC[C@]12COC[C@H]1CN(Cc1ccc(F)c(F)c1)C2.O=C(O)C(F)(F)F,108.4
18,COC(=O)C1CN(Cc2ccn(-c3ccc(F)cc3)n2)CCO1 (stereo not drawn),-3.694
19,CCOCCNC(=O)CCC1CCCO1 (stereo not drawn),-23.31
20,CC(CO)N1CCN(C(=O)OC(C)(C)C)CC1 (stereo not drawn),-0.0103
21,COCCCC1(CO)CCCN(Cc2ccc(F)c(OC)c2)C1 (stereo not drawn),-7.879
